Reference: PubChem BioAssay AID592 (National Center for Advancing Translational Sciences (NCATS), 2007)
Fewer than 10 of roughly 59,000 compounds were called active. The list is a sample of the results. Values without a mark were called inactive. The rule behind the calls is not given here.

Assay: qHTS Assay for Spectroscopic Profiling in A647 Spectral Region
Settings: Compound fluorescence, A647 channel (570/671 nm), Tris buffer; stronger effect = higher value
Text: NIH Molecular Libraries Screening Centers Network [MLSCN] NIH Chemical Genomics Center [NCGC] […] Occasionally, the artifactual effect may originate from the compounds own spectral or other biophysical properties which generally tend to track its assay concentration. Pre-screening/profiling the library with respect to the compounds spectral properties should help one exclude false positives early on. While the most informative fluorescent profiling data set is obtained by performing a full excitation and emission scan of each well by using a monochromator-based plate reader, such an approach is practical only on a very limited scale as scanning each well requires long time. An alternative approach, applied here, is to perform plate reader scans using selected excitation and emission wavelength pairs to generate a multidimensional relational database that correlates compound concentration and the respective relative fluorescence intensity at a given wavelength set. A standard curve of Alexa 647 (A647) present on each plate as six-point concentration series, was used to compute a normalized fluorescence response, termed dye-equivalent concentration, for each compound at each concentration.
NCGC Assay Protocol Summary: Buffer: 100 mM Tris buffer, pH 8.0 Dye standard plate: The wells in columns 1 through 4 of a Kalypsys polypropylene 1536-well compound plate were filled with standard solutions of fluorophore corresponding to the spectral region of interest. Solutions of A647 were placed in the following wells: AC1, AD1: 3 mM, AC2, AD2: 300 uM, AC3, AD3: 30 uM, AC4, AD4: zero (DMSO), AE1, AF1: 3 uM, AE2, AF2: 900 nM, AE3, AF3: 300 nM, AE4, AF4: zero (DMSO). Assay Steps: Six uL of buffer were dispensed to 1536-well Greiner black plates. Compounds and dye standards (23 nL) were transferred via Kalypsys PinTool. The plates were incubated for 15 min at room temperature, and then read on ViewLux (Perkin-Elmer) High-throughput CCD imager using 570 nm and 671 nm excitation and emission filter set. Keywords: NIH Roadmap, MLSCN, MLI, MLSMR, qHTS, NCGC, A647, A-647, Fluorescent Profiling.

First: O=c1c(-c2cccs2)nc2cnc(Oc3ccccc3)nc2n1-c1ccccc1
Second: COc1cccc(Cn2c(=O)c(C)nc3cnc(Oc4ccccc4)nc32)c1
The max dye-equivalent concentration of the first is 2.8-fold higher: 2.8 nM for the first, 1 nM for the second.

First: COc1cc(C2C3C(=O)N(c4ccccc4)C(=O)C3ON2c2ccccc2)ccc1O (stereo not given)
Second: CCc1ccccc1NC1c2ccccc2C(=O)N1c1cccnc1 (stereo not given)
The max dye-equivalent concentration of the first is 2.7-fold higher: 30 nM for the first, 11 nM for the second.

`COc1ccc2oc(=O)c(C(=O)O)cc2c1` and `COc1ccc2nccc(C(=O)O)c2c1` are the same in max dye-equivalent concentration: 1 nM for the first, 1 nM for the second.

Going from `O=C1N(Cc2ccc3c(c2)OCO3)c2ccccc2C1(O)c1c[nH]c2ccccc12` (stereo not given) to `OCCCN1c2ccccc2Nc2nnc(-c3ccccc3)cc21`, the max dye-equivalent concentration rises from 1 nM to 20 nM (20-fold).

`O=C1CCC(C(=O)Nc2ccc(OC(F)F)cc2)N1` (stereo not given) and `NC(=O)C1CCN(C(=O)c2ccc(C(F)(F)F)cc2)CC1` are the same in max dye-equivalent concentration: 1 nM for the first, 1 nM for the second.

Compared with `CC(=O)N1CCC2(CCCN(c3ncccn3)C2)CC1`, `Cn1cccc1C(=O)N1CCC2(CC1)CN(c1cccc(-c3ccccc3)c1)C2` is 18-fold higher in max dye-equivalent concentration: 1 nM for the first, 18 nM for the second.

`Cc1ccccc1Nc1nnc(C)c(=O)[nH]1` and `O=c1[nH]c(=O)c2nc3ccccc3nc2[nH]1` are within 1.5-fold of each other in max dye-equivalent concentration: 45 nM for the first, 49 nM for the second.

First: Cc1ccc(-n2c(N)c(C(=O)N3CCOCC3)sc2=S)c(C)c1
Second: O=C(c1cccs1)N1CCN(C(=O)N2CCOCC2)CC1
The max dye-equivalent concentration of the first is 9.6-fold lower: 1 nM for the first, 9.6 nM for the second.

Going from `CC(=O)OC(C(=O)NC1CCCCC1)c1ccccc1` (stereo not given) to `CCOC(=O)c1[nH]cnc1C(=O)NC1CCCCC1`, the max dye-equivalent concentration falls from 30 nM to 1 nM (30-fold).

First: Cc1cccc(NC(=O)c2ccccc2NC(=O)C(C)(C)C)n1
Second: CCOC(=O)c1c(C)nc(-c2ccccc2)nc1NC(=O)C(C)C
The max dye-equivalent concentration of the first is 39-fold higher: 39 nM for the first, 1 nM for the second.

`Cc1nc(NCc2ccccc2)c(C(N)=O)c2c1COC(C)(C)C2` and `Cc1nc2nc3c(cn2n1)C(=O)CC(c1ccccc1)C3` (stereo not given) are within 1.5-fold of each other in max dye-equivalent concentration: 37 nM for the first, 28 nM for the second.

Going from `COc1ccccc1CNC(=O)CCCn1c(=O)c2ccccc2n(CC(=O)NC2CCCC2)c1=O` to `Cn1c(=O)[nH]c(=O)c2c1nc(N(CCO)Cc1ccccc1)n2Cc1ccccc1Cl`, the max dye-equivalent concentration rises from 28 nM to 78 nM (2.8-fold).

`CC1Cc2nc(SCC(=O)Nc3ccccc3F)n(C)c(=O)c2S1` (stereo not given) and `O=C(O)CN1C(=O)CC(Cc2ccccc2)C1=O` (stereo not given) are the same in max dye-equivalent concentration: 1 nM for the first, 1 nM for the second.

`CCn1c(=N)c(S(=O)(=O)c2ccc(F)cc2)cc2c(=O)n3ccccc3nc21` and `Cc1cc(N2C(=O)C(=O)/C(=C(/O)c3ccccc3)C2c2cccc(Br)c2)no1` (stereo not given) are the same in max dye-equivalent concentration: 1.8 nM for the first, 1.8 nM for the second.

`O=C(CCCN1C(=O)CSc2ncccc21)N1CCN(c2cccc(C(F)(F)F)c2)CC1` and `O=C(Cc1c(F)cccc1Cl)N1CCN(C(=O)c2ccco2)CC1` are within 1.5-fold of each other in max dye-equivalent concentration: 6.4 nM for the first, 7.2 nM for the second.

Going from `COc1ccc(C(=O)Nc2cccnc2)cc1C(=O)Nc1cccnc1` to `CN(C)CCCNC(=O)c1ccc2[nH]c3ccccc3c2c1`, the max dye-equivalent concentration rises from 1.5 nM to 3 nM (2-fold).

`ClC(Cl)(Cl)C(N1CCN(c2ccccc2)CC1)N1CCN(c2ccccc2)CC1` and `CC(=O)Oc1cccc(N2C(=O)CC(Nc3ccc(N4CCOCC4)cc3)C2=O)c1` (stereo not given) are the same in max dye-equivalent concentration: 1 nM for the first, 1 nM for the second.

`CN(Cc1ccco1)c1cc(-c2ccccc2C(F)(F)F)ncn1` and `CC1(C)SC2c3ccccc3C(=O)N2[C@@H]1C(=O)NCc1ccco1` (stereo not given in full) are the same in max dye-equivalent concentration: 1 nM for the first, 1 nM for the second.

Going from `CCCCn1c(=S)[nH]c2ncccc2c1=O` to `CCCn1c(=O)c2[nH]c(-c3ccc(OCC(=O)NCCN)cc3)nc2n(CCC)c1=O`, the max dye-equivalent concentration rises from 1 nM to 50 nM (50-fold).

First: CSCC[C@H](NC(=O)NCc1cccs1)C(=O)O
Second: C/C(N)=C(\C#N)C(=O)NCCc1ccccn1
The max dye-equivalent concentration of the first is 11-fold lower: 3.7 nM for the first, 39 nM for the second.

Going from `CN(C(=O)COc1nnc(-c2cccs2)c(-c2cccs2)n1)c1ccccc1` to `N#Cc1ccc(CSc2nnc(-c3ccccn3)n2-c2ccc(Cl)cc2)cc1`, the max dye-equivalent concentration rises from 1 nM to 2.1 nM (2.1-fold).

`CCc1nnc(NC(=O)c2nc3nccc(C)n3n2)s1` and `CC(C)CSC[C@@H]1O[C@H](n2cnc3c(N)nccc32)[C@H](O)[C@@H]1O` are within 1.5-fold of each other in max dye-equivalent concentration: 18 nM for the first, 13 nM for the second.

With `Clc1ccc(C=Nc2ccc3c(c2)Cc2ccccc2-3)c(Cl)c1` the max dye-equivalent concentration was 3.2 nM.
